# PTEN del growth: PTEN-deleted cell growth suppression | HCT116 PTEN-null viability, CellTiter-Glo, 60 h; hits give low values | viability, % at 10 µM | hit rate 1.2% among 140,000;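 active = viability at or below a set limit, 4 SD under the median of all tested compounds, cut at about 3.7% in these data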;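 also: PTEN knockout HCT116 line with beta catenin targeted HCT116 as companion control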
# Insulin prom up: MIN6 insulin promoter up-regulation | MIN6 insulin promoter-GFP reporter, high-content imaging; hits give high values | z-score at 5 µM | hit rate 0.3% among 190,000;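 active = z-score above 3 at 5 µM with at least 500 cells counted in the well; inconclusive = wells under 500 cells, flagged as cytotoxic or low count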
# HCT116 bCat-KO: beta-catenin-lacking colon tumor cell growth suppression; HCT116 beta-catenin knockout viability, CellTiter-Glo, 60 h; hits give low values; viability, % at 10 µM; hit rate 1.5% among 140,000; AID 818;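 active = viability at or under a set limit, the compound median less 4 SD, cut at about 6% in these data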;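 also: 0% = Hyamine 1622 control at 20 µM and 100% = untreated cell control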
# L major viab: reduces viability of Leishmania major promastigotes; AID 1063; hit rate 9% among 200,000; inhibition, % at 10 µM; resazurin fluorescence viability; in the data active = inhibition above about 50%;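 also: promastigotes grown with compound for 44 hours at 28 °C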
# Autophagy HCS: modulators of autophagy | AID 463193 | MEF GFP-LC3 puncta imaging; test concentration mostly 10 µM | hit rate 0.98% among 190,000 | calls only at 10 µM (by protocol);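 active = percentage of spot-positive cells more than 3 SD above its plate mean, without a fluorescence outlier flag or 80% toxicity; inconclusive = no clear call, values can overlap the other calls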;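 also: spot-positive cell cutoff set from DMSO-treated cells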
# INS promoter inh: TRM-6 insulin promoter activity inhibition. hit rate 0.9% among 130,000. TRM-6 cells (human fetal islet line), insulin promoter-eGFP reporter, imaging; reporter expression induced with tamoxifen. inhibition, % at 2 µM;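 active = inhibition above the mean plus 3 SD, with well images judged a real hit on visual review, cut at about 60% in these data, passing the limit was not always enough; inconclusive = inhibition over the cutoff but images rejected on review; inactive = inhibition not above the cutoff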
# * = called active by the depositor; i = inactive; ? = inconclusive; . = not tested or not shown; + = active, no number. Compounds with a hit are over-represented: about 9.6% of the library has one in this group of screens.
SMILES,PTEN del growth,Insulin prom up,HCT116 bCat-KO,L major viab,Autophagy HCS,INS promoter inh
Cc1c(CN(C)C)c2c(n1C)C(=O)c1ccc(Br)cc1-2,67.9,0.59,68.0,69.8*,i,-42.9
O=C(NCc1ccco1)c1cc(=O)c2ccccc2o1,.,-0.47,.,-1.9,i,0.0
CN1CCN(c2ccc(C(CC(N)=O)NC(=O)Cc3ccc(Br)cc3)cc2[N+](=O)[O-])CC1 (centres undefined),.,0.76,.,.,.,.
CCc1ccc(C(=O)c2cnc3ccc(OC)cc3c2N2CCN(CC)CC2)cc1,.,-0.65,.,68.9*,i,.
O=C(CN(c1ccccn1)S(=O)(=O)c1ccccc1)Nc1ccccc1,.,-0.39,.,-3.4,i,23.1
Cc1ccc(CC(=O)Nc2nncs2)cc1,90.0,0.39,92.7,-5.2,i,47.4
COc1cc(/C=C/C(=O)c2c(O)cc(C)oc2=O)cc(OC)c1O,73.0,0.24,83.2,97.1*,i,6.8
COc1ccc(C(=O)N/N=C/c2sc3ccccc3c2O)cc1,3.5*,-0.23,3.3*,76.7*,i,50.0
O=C1N(c2cccc3ccccc23)C(c2ccccc2)N2CCCN12 (centres undefined),98.2,0.27,94.4,2.3,i,25.0
CCN1/C(=C/C=C/C=C/c2sc3ccccc3[n+]2CC)Sc2ccccc21,1.7*,.,1.2*,100.4*,i,-354.6
CN(C)CCOCCOc1ccccc1-c1ccccc1,90.2,4.97*,98.5,80.6*,i,-10.3
O=C(CN1CCN(Cc2ccc3c(c2)OCO3)CC1)N1CCc2[nH]c3ccccc3c2C1,92.8,-4.04,90.9,82.2*,i,.
CCN(CC)S(=O)(=O)c1cccc(NC(=O)c2ccc(SC)cc2OC)c1,.,-1.07,.,61.8*,i,-66.7
O=C(C1CCN(S(=O)(=O)c2cccnc2)CC1)N1CCN(c2ccc(Cl)cc2)CC1,.,-0.08,.,.,.,.
COc1ccc(N2CCN(C(CNC(=O)c3ccc4c(c3)OCO4)c3cccnc3)CC2)cc1 (centres undefined),80.1,-0.31,96.7,90.4*,i,7.1
COc1nccnc1NS(=O)(=O)c1ccc(N=Cc2c(C)[nH]n(-c3ccc(Cl)cc3)c2=O)cc1,76.7,0.06,75.9,-4.3,i,.
CN(C)S(=O)(=O)c1ccc(C(=O)Nc2nnc(-c3ccco3)o2)cc1,.,-0.24,.,-3.2,i,33.3
N#CNC(=Nc1cccc(F)c1)SCc1ccccc1,87.0,-0.05,88.9,1.1,i,14.3
CC1(C)CC(=O)C(C=Nc2ccccc2Sc2ccccc2)=C(O)C1,88.0,-0.24,94.3,71.5*,i,37.5
CCOC(=O)C1CCCN(C(=O)CN2C(=O)/C(=C/c3ccc(OC)cc3)Oc3ccccc32)C1 (centres undefined),49.3,0.7,54.3,73.6*,i,-18.5
O=C(NCCCN1CCOCC1)c1cc2c(s1)CCCC2,102.1,1.03,94.4,91.3*,i,-70.0
c1ccc(CSc2ncnc3sccc23)cc1,.,0.17,.,0.9,i,-29.4
COc1ccc(CCN2CC(C(=O)O)CC2=O)cc1OC (centres undefined),100.9,0.5,110.5,-0.8,i,13.3
Clc1cccc(-c2nc(NCc3cccnc3)c3ccccc3n2)c1,76.1,-0.22,80.4,86.5*,i,.
CCN(CC)c1cc2nc(C)n(Cc3ccccc3)c(=O)c2cc1NC(=O)C1CC1,87.7,-0.81,92.2,5.7,i,84.6*
SMILES,PTEN del growth,Insulin prom up,HCT116 bCat-KO,L major viab,Autophagy HCS,INS promoter inh
O=C(Nc1ccc(N2CCN(C(=O)c3ccc(Cl)cc3)CC2)cc1)c1ccc2c(c1)OCCO2,13.9,-0.06,15.7,-4.4,i,43.3
O=C(CSc1nnc2c(n1)[nH]c1ccccc12)OCc1ccccc1,86.7,.,85.1,79.3*,i,2.3
CC1CCCN(CCCNC(=O)C2CC(=O)N(c3ccc(F)c(Cl)c3)C2)C1 (centres undefined),97.4,-0.1,89.3,4.6,i,18.8
COc1ccc(OC)c(NC(=O)N2CCCC(C(=O)c3ccccc3OC)C2)c1 (centres undefined),.,1.04,.,14.4,i,6.7
CCOC(=O)Cc1csc(NC(=O)CC)n1,102.6,-0.24,93.6,1.2,i,.
O=C(NCc1ccccc1)C(Cc1ccccc1)NS(=O)(=O)c1cccc2nsnc12 (centres undefined),101.3,0.17,86.0,93.3*,i,-73.1
C#CCOc1ccc(/C=C2\SC(=S)N(Cc3cccnc3)C2=O)cc1,7.5,0.09,9.3,1.3,i,-33.3
COc1cccc2cc(S(=O)(=O)c3ccccc3)c(=Nc3ccc4c(c3)OCCO4)oc12,91.1,0.53,88.7,91.8*,i,0.0
Cc1ccc(C(=O)N/C(=C\c2ccc(-c3ccc(Br)cc3)o2)C(=O)NCCCN(C)C)cc1,.,-0.06,.,100.5*,i,.

# Bioassay records deposited in PubChem BioAssay by several laboratories.
